MRP reversal: reversal of MRP1-mediated doxorubicin resistance, primary screen, H69AR cells, doxorubicin co-treatment. H69AR cells + 2 uM doxorubicin, CellTiter-Glo, 72 h. differential viability (reversal), % at 10 µM. 85,000 compounds, 0.04% hits;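 active = viability drop by adding the cancer drug above about 55%, with treated viability meeting a 40% cutoff, limit read from the data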;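 also: larger differential means the compound sensitizes cells more to doxorubicin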
MRP-1 activ: H69AR viability gain despite doxorubicin, primary screen, MRP-1 activator project, H69AR cells, CellTiter-Glo. viability rescue. viability increase, % at 10 µM. 140,000 compounds, 0.61% hits. AID 799, 2007;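 active = viability gain under doxorubicin at or above a set limit, the compound median plus 3 SD, cut at about 4.7% in these data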;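 also: MRP-1 overexpressing cells given doxorubicin 25 µM after compound pretreatment; 18-22 h compound pretreatment then 72 h with doxorubicin before readout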
Pyk2 oligo antag: antagonists of Pyk2 self-association, primary screen, Q293 cells, FERM NanoBiT luminescence, HTS | active compounds read low | AID 1347419, 2020 | z-score (the deposit names both 25 µM and 10 µM) | 99,000 compounds, 0.83% hits;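 active = Z-score of -3 or lower, scaled per plate to the spread of control and sample wells; inactive = z-score above -3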;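 also: negative z-score means lost luminescence so less FERM oligomerization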
Target sequence (Q14289 whole entry, looked up): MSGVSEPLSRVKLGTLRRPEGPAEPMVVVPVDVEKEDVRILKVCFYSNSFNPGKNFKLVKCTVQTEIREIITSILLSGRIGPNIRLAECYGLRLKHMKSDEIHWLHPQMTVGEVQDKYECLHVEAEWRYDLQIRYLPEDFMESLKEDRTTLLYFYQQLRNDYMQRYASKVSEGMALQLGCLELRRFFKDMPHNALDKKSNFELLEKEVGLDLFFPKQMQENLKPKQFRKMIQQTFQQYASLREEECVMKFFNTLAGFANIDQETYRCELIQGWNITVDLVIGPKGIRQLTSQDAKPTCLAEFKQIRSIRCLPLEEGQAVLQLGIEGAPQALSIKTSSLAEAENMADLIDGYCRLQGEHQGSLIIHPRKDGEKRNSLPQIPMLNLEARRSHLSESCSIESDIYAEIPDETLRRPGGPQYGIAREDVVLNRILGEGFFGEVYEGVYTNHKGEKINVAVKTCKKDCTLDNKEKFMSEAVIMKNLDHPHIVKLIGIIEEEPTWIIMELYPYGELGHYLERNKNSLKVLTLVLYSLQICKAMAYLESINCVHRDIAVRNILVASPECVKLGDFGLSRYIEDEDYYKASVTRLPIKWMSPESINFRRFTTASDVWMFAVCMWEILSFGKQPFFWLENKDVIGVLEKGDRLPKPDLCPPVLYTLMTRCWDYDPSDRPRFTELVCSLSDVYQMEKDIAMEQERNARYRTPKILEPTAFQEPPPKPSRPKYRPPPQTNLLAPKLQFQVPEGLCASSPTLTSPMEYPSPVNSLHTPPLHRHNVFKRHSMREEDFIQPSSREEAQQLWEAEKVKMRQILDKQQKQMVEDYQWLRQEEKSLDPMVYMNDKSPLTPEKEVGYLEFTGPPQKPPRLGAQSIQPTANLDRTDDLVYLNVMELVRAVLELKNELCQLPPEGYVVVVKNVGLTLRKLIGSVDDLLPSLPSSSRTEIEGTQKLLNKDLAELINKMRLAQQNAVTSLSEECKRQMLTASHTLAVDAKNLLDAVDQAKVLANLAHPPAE
Cav32 inh: Cav3.2 calcium influx blockers – cell-based, Fluo-4 calcium fluorescence, FDSS, MLSMR library, primary screen | Cav3.2-expressing cells; active compounds read low | B-score at 10 µM | 100,000 compounds, 4% hits;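 active = single-dose well whose peak fluorescence ratio is a statistical outlier from its plate by either plate-standardised score or position-corrected B-score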
CD11b adhes enh: enhancers of CD11b/CD18 adhesion to fibrinogen, primary screen, K562 cells, luminescence. Integrin beta-2 (Homo sapiens) + Integrin alpha-M (Homo sapiens), P05107+P11215. ATPlite luminescence. activation, % at 10 µM. 93,000 compounds, 0.07% hits. AID 1499, 2009;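 active = 10 µM primary screen giving 50% or more activity, confirmed by 40% or more on retest at that dose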
Mac1 fbg inh: inhibitors of CD11b/CD18 adhesion to fibrinogen, primary screen, K562 cells, luminescence; Integrin beta-2 (Homo sapiens) + Integrin alpha-M (Homo sapiens), P05107+P11215; 93,000 compounds, 0.54% hits; ATPlite luminescence; Mn2+ added to activate the integrin; inhibition, % at 10 µM;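 active = primary inhibition of 50% or more at 10 µM, then 40% or more on retest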
Large screens that a line does not name were inactive. Shown are actives, neighbours in structure and some others; about 4.1% of the full set was active somewhere.

O=C(Nc1nc(-c2nc3ccccc3s2)cs1)c1ccc(S(=O)(=O)N2CCOCC2)cc1	Pyk2 oligo antag -3.6 (no result: Cav32 inh)
Cc1ccc(N2CCN(C(=O)c3ccccc3)CC2)c(C)c1	none
OCCNCCCCOc1ccc(OCc2ccccc2)cc1	none (no result: MRP reversal, Cav32 inh, CD11b adhes enh, Mac1 fbg inh)
CCN(CC)c1ccc(/C=c2\sc3nnc(-c4ccccc4Cl)n3c2=O)cc1	Cav32 inh -4.73
CC(=O)N1c2c(cc(Br)cc2S(=O)(=O)NCc2cccnc2)CC1C (stereo unspecified)	none (no result: Cav32 inh)
O=C(/C=C/c1ccccc1)C1C(=O)c2ccccc2C1=O	Mac1 fbg inh 87 (no result: MRP reversal, Pyk2 oligo antag, Cav32 inh)
CCn1c(CNc2ccc(Cl)cc2)nnc1SCc1ccccc1	Cav32 inh -8.49 (no result: MRP reversal)
Cc1cccc(Nc2nc(NCc3ccco3)nc(N3CCOCC3)n2)c1	Cav32 inh -4.7
O=C1S/C(=C\c2ccc(N3CCOCC3)o2)C(=O)N1Cc1c(F)cccc1Cl	Cav32 inh -5.74 (no result: MRP reversal, CD11b adhes enh, Mac1 fbg inh)
Cc1ccc(Cl)cc1N1CCN(C(c2ccc(C#N)cc2)c2nnnn2C2CCCC2)CC1 (stereo unspecified)	none
COc1ccc(C2=NN(C(=O)c3cccs3)C(c3ccc(OC)cc3)C2)cc1 (stereo unspecified)	MRP-1 activ 7.5 (no result: MRP reversal, Pyk2 oligo antag, Cav32 inh)
O=C(NC1CCCC1)c1cnc2n(c1=O)CCS2	none (no result: CD11b adhes enh, Mac1 fbg inh)
CN(C)CCCNc1ccc(-c2cc(Nc3cccc(Cl)c3)ncn2)cn1	none (no result: MRP reversal, MRP-1 activ, Pyk2 oligo antag, CD11b adhes enh, Mac1 fbg inh)
O=C(Nc1nc(-c2ccc(S(=O)(=O)N3CCOCC3)cc2)cs1)c1ccccc1	none (no result: Pyk2 oligo antag, Cav32 inh)
Nc1ccc(N2CCN(CCCCN3C(=O)C4CCCN4C3=O)CC2)cc1 (stereo unspecified)	none (no result: MRP reversal, Cav32 inh, CD11b adhes enh, Mac1 fbg inh)
CCOc1ccc(N(Cc2cc3cc(OC)ccc3[nH]c2=O)S(C)(=O)=O)cc1	none
COc1ccccc1N1CCN(C(=O)c2cc(-c3ccc(Cl)cc3)on2)CC1	none
CC(=O)Oc1ccccc1C1=NN(C(=O)/C=C/c2ccccc2)C(c2ccccc2)C1 (stereo unspecified)	none (no result: MRP reversal, Pyk2 oligo antag, Cav32 inh)
Cc1ccsc1C1Nc2ccc3ncccc3c2C2=C1C(=O)CC(C)(C)C2 (stereo unspecified)	Cav32 inh -3.9 (no result: MRP reversal)
CCc1ccc(C(C)NC(=O)c2ncn[nH]2)cc1 (stereo unspecified)	none (no result: MRP reversal, Pyk2 oligo antag, Cav32 inh, CD11b adhes enh, Mac1 fbg inh)
O=C(COc1ncnc2ccccc12)N1CCN(S(=O)(=O)c2ccccc2)CC1	none
Cc1ccc(-n2nnnc2-c2cnc(N3CCCC3)nc2C(F)(F)F)cc1	Cav32 inh -4.5 (no result: MRP reversal)
CCn1nc(C(=O)N[C@@H](CCSC)c2nc3ccccc3[nH]2)c2ccccc2c1=O	none
CCn1ncc(Br)c1C(=O)N(C)C12CC3CC(CC(C3)C1)C2	Cav32 inh -5.1
CCOc1ccc(C(CC(=O)O)NC(=O)c2ccco2)cc1OC (stereo unspecified)	none
Fc1cccc(NC(=S)NCCc2ccccc2)c1	none (no result: MRP reversal, Pyk2 oligo antag, Cav32 inh, CD11b adhes enh, Mac1 fbg inh)
O=C(O)CC1SC(=Nc2ccccc2)N(c2ccccc2)C1=O (stereo unspecified)	none
CCc1nnc(NC(=O)c2ccc(COc3ccc(C)cc3)o2)s1	MRP-1 activ 6.2
Nc1c(C(=O)NCc2ccco2)c2nc3ccccc3nc2n1CCc1ccccc1	none (no result: MRP reversal, Pyk2 oligo antag, Cav32 inh, CD11b adhes enh, Mac1 fbg inh)
COC(=O)c1ccc(CSc2nc3ccccc3c(=O)n2CC(C)C)o1	Cav32 inh -4.7
Cc1ccc(SCCN2CCN(CC(C)C)CCC2=O)cc1	none (no result: MRP reversal, MRP-1 activ, Pyk2 oligo antag, CD11b adhes enh, Mac1 fbg inh)
CC(C)CCNC(=O)c1onc(CSc2ccc(Cl)cc2)c1C(=O)NCCC(C)C	none (no result: MRP reversal, MRP-1 activ, Pyk2 oligo antag, CD11b adhes enh, Mac1 fbg inh)
CC1Cc2ccccc2N1C(=O)CSc1nnc(-c2ccccc2)c(-c2ccccc2)n1 (stereo unspecified)	none (no result: MRP reversal, CD11b adhes enh, Mac1 fbg inh)
COc1cccc(C(=O)Nc2nc(-c3ccc(S(=O)(=O)N4CCOCC4)cc3)cs2)c1	Pyk2 oligo antag -3.3 (no result: Cav32 inh)
COc1ccc(C2C(C(=O)OCC(=O)Nc3ccc(C)cc3)CCC(=O)N2c2ccc(OC)cc2)cc1 (stereo unspecified)	none
Cc1cc(C)cc(-n2c(C)cc(/C=N/NC(=O)CSc3ncccn3)c2C)c1	Cav32 inh -6.8 (no result: MRP reversal, CD11b adhes enh, Mac1 fbg inh)
NC(=O)c1ccccc1NC(=O)/C=C/c1cccc(Cl)c1	Pyk2 oligo antag -3.2 (no result: MRP reversal, CD11b adhes enh, Mac1 fbg inh)
N#CCCNC(=O)Cn1c(COc2ccc(Cl)cc2)nc2ccccc21	MRP-1 activ 5.6 (no result: MRP reversal, Cav32 inh)
O=C1NC(=O)C2C3c4ccccc4C(c4ccccc43)C12 (stereo unspecified)	none
Cc1cccc(C)c1NC(=O)C(=O)NCCOc1ccc(Cl)cc1	Cav32 inh -3.6 (no result: MRP reversal, CD11b adhes enh, Mac1 fbg inh)
Cc1ccc(N2CCN(C(=O)c3ccccc3Br)CC2)c(C)c1	none
CCOC(=O)C1=C(C)Nc2sc(C(=O)c3ccc(C)cc3)c(N)c2C1c1ccc(C(=O)OC)cc1 (stereo unspecified)	MRP-1 activ 6.5 (no result: MRP reversal, Pyk2 oligo antag, Cav32 inh, CD11b adhes enh, Mac1 fbg inh)
O=C1CCN2C=Nc3cccc4ccc1c2c34	Cav32 inh -8.5 (no result: MRP reversal)
O=C(CSc1nnc(C2COc3ccccc3O2)o1)N1CCCc2ccccc21 (stereo unspecified)	Cav32 inh -10
Cn1c(SC2=CS(=O)(=O)c3ccccc32)nc2ccccc21	none (no result: CD11b adhes enh, Mac1 fbg inh)
COC(=O)c1sccc1NC(=O)CSc1ccccc1NS(=O)(=O)c1ccc(F)cc1	Cav32 inh -5.6 (no result: MRP reversal)
Cc1ccc(C)c(N2CCN(c3nnnn3-c3ccccc3)CC2)c1	none
CSc1nc2ccc(NS(=O)(=O)c3ccc4c(c3)OCCO4)cc2s1	Cav32 inh -4.47
CC1CCN(C(=S)c2cn(Cc3ccccc3F)c3ccccc23)CC1	Cav32 inh -6.5 (no result: MRP reversal)
CCOC(=O)c1[nH]c(Cc2[nH]c(C(=O)OCC)c(C)c2CCC(=O)OC)c(CCC(=O)OC)c1C	Cav32 inh -8.4
Cc1ccc(-n2nc3ccc(NC(=O)c4ccc5c(c4)OCO5)cc3n2)cc1	CD11b adhes enh 139
CC(C)(C)NC(=O)[C@@H]1C[C@@H]2CCCC[C@@H]2CN1C[C@@H](O)[C@H](Cc1ccccc1)NC(=O)[C@H](CC(N)=O)NC(=O)c1ccc2ccccc2n1	Cav32 inh -5.6 (no result: MRP reversal, MRP-1 activ, Pyk2 oligo antag, CD11b adhes enh, Mac1 fbg inh)
Cc1nnc(SCc2cnc(-c3ccc(C(C)C)cc3)s2)n1C	Mac1 fbg inh 70
Clc1ccc(CN(Cc2ccccc2)C(c2cccs2)c2nnnn2C2CCCC2)cc1 (stereo unspecified)	none
CCOC(=O)/C=C1\SCC(=O)N1CC(=O)Nc1ccc2c(c1)CCC2	none
CC(C)=CC(O)C/C(C)=C/COc1ccc2ccc(=O)oc2c1 (stereo unspecified)	none (no result: MRP reversal, MRP-1 activ, Pyk2 oligo antag, CD11b adhes enh, Mac1 fbg inh)
N#CC1=C(SCC(=O)NC2CC2)NC(=O)C(C#N)C12CCCCC2 (stereo unspecified)	none
COC(=O)c1c(NS(=O)(=O)Cc2ccccc2)sc2c1CCCC2	none
Cc1ccc(CS(=O)(=O)CCC(=O)NCCN2CCCCC2C)cc1 (stereo unspecified)	none
COC(=O)c1ccc(C(=O)OC)c(NC(=O)COC(=O)C2CCC(C(C)(C)C)CC2)c1 (stereo unspecified)	Cav32 inh -4.8 (no result: MRP reversal)
O=C(CSc1nnc(Cc2ccccc2)o1)N1CCCc2ccccc21	Cav32 inh -3.9
CC12CC(NC(=O)N1c1cccc(C(=O)N3CCN(c4ccccc4F)CC3)c1)c1ccccc1O2 (stereo unspecified)	Cav32 inh -4.6
N#CCCn1nc(-c2ccccc2)cc1-n1c(C(F)(F)F)nc2ccccc21	Cav32 inh -3.4
